Assay outcomes (PubChem BioAssay)
Rows were chosen to be rich in hits. Some 1.8% of all compounds tested hit in one or more screens of this group.
A3G deaminase: APOBEC3G (human) deaminase inhibition | Q9HC16 | recombinant A3G, ssDNA deamination FAM/TAMRA fluorescence | inhibition, % at 20 µM | hit rate 0.28% among 330,000;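 active = inhibition of at least 40% at 20 µM, with no more than 30% in the related APOBEC3A deaminase screen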;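 also: plate controls were DMSO wells with A3G for no effect and wells lacking A3G enzyme for full effect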
CendR NRP1 mod: alters CendR peptide binding to human NRP-1; O14786; FAM-RPARPAR peptide binding to NRP-1, fluorescence polarization; inhibition, % at 25 µM; hit rate 0.85% among 360,000; AID 602438;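 active = inhibition or corrected inhibition above about 18%, plus a signal ratio from 0.5 to 1.5, limit read from the data, passing the limit was not always enough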
Target sequence (O14786 whole entry, looked up): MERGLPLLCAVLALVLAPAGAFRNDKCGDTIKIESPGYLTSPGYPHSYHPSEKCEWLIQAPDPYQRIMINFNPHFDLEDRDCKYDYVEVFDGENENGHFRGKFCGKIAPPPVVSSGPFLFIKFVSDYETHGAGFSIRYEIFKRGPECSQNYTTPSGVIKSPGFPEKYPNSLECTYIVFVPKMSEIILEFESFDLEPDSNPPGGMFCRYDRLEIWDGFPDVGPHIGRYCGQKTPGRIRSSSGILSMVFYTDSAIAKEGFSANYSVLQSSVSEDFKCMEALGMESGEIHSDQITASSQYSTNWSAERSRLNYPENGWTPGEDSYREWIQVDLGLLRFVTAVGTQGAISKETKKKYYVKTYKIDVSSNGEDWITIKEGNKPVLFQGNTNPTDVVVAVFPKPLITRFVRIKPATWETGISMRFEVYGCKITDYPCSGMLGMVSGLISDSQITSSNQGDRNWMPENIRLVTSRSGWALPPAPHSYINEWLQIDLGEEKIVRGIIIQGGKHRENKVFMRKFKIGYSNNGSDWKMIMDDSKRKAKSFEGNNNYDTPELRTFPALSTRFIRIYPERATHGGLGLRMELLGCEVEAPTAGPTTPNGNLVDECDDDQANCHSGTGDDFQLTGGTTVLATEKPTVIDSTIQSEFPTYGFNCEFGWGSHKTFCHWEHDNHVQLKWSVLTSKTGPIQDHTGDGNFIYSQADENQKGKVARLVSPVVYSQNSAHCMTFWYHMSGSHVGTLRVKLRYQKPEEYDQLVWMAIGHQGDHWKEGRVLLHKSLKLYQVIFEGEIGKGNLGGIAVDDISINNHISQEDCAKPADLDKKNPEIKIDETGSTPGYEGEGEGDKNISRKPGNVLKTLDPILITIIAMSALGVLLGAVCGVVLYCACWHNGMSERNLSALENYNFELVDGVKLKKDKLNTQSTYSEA
VLA-4 inh: inhibition in a human VLA-4 binding assay | inhibition, % (about 7 µM as worked out from the volumes in the protocol) | VLA-4 expressing cells, ligand binding flow cytometry | hit rate 0.2% among 330,000 | P13612; in the data active = inhibition above about 50%
beta cell repl: MIN6 beta-cell proliferation induction; MIN6 cells proliferation, ATPlite luminescence, 48 h; cells starved in 0.2% serum; 100% = growth in 10% serum; proliferation, % at 10 µM; hit rate 0.29% among 330,000; AID 2380;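 active = compounds whose signal lies at least 3.5 SD above the mean of all wells on their plate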;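 also: 0% = DMSO-treated cells in low-serum medium and 100% = 10% serum control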
APOBEC3A inh: inhibitors of human APOBEC3A DNA deaminase. recombinant A3A, FAM/TAMRA ssDNA deamination fluorescence. hit rate 0.41% among 330,000. inhibition, % at 20 µM. AID 493011;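 active = at least 40% inhibition at 20 µM here, with at most 30% in a related deaminase screen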;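 also: plate controls were A3A with DMSO for no effect and wells lacking A3A enzyme for full effect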
An asterisk follows results filed as active; · = not tested or not shown.

SMILES	A3G deaminase	CendR NRP1 mod	VLA-4 inh	beta cell repl	APOBEC3A inh
CCOC(=O)c1ccc(NC(=O)Nc2ccc(F)cc2)cc1	-4	11	-5	-3	-2
Cc1cc(NC(=O)CCC(=O)N(c2cccc(F)c2)C(C(=O)NC2CCCC2)c2ccccc2)no1 (centres undefined)	-9	26*	-8	0	-1
COc1ccc(Cl)cc1NC(=O)CN(C)C(=O)CN1C(=O)NC(C)(c2ccc3ccccc3c2)C1=O (centres undefined)	·	16	·	·	·
COc1cc(Nc2cccc(-c3ccccc3)n2)cc(OC)c1OC	·	30*	·	·	·
CCOC(=O)c1cc(C(=O)OCC)c(=O)[nH]c1SCc1ccccc1	-3	-4	20	5	-4
CC1CCN(C(=O)N[C@@H](Cc2ccccc2)C(=O)O)CC1	-3	20*	6	2	-2
Cc1ccccc1NC(=S)N1CCN(Cc2ccc3c(c2)OCO3)CC1	-5	30*	12	-2	-3
Cc1ccc(S(=O)(=O)N2CCN(C(=O)Cn3c(=O)oc4ccccc43)CC2)c(C)c1	-5	7	0	0	-6
COC(=O)C(C)Sc1nnc(SC(C)C(=O)OC)s1 (centres undefined)	-4	36*	2	-2	-2
Cc1c(S(=O)(=O)Nc2cccc3ccccc23)c(=O)n(C)c(=O)n1C	-3	1	-26	1	1
C[N+]1(CC2COC3(CCCCC3)O2)CCCC1 (centres undefined)	29	-5	11	0	32
COc1cc([N+](=O)[O-])c2ncsc2c1	-3	-18	10	2	-4
CCOc1ccc(NC(=O)Cn2nnc(C(=O)NCc3cccs3)c2N)cc1	8	-4	1	0	4
O=C(CCC(=O)Nc1ccccc1Cl)NN=C1CCCC1	-1	22*	-3	1	0
O=C(CNC(=O)c1ccc(-c2ccccc2)cc1)OCc1c(F)cccc1Cl	-6	-7	14	-1	-4
O=S(=O)(c1ccc2c(c1)CCC2)N1CCNCC1	-3	16	·	1	1
CN(CC(=O)Nc1ccccc1Cl)C(=O)C1CSC2(C)CCC(=O)N12 (centres undefined)	-8	21*	-1	4	0
CC(NC(=O)CSc1ncccc1C(=O)O)C1CC2CCC1C2 (centres undefined)	-5	4	6	-1	3
CCN(CC)C(=O)[C@H]1CC(CC(=O)NCC23CC4CC(CC(C4)C2)C3)C(=O)N2CCc3c([nH]c4ccccc34)[C@]12C (some centres undefined)	-6	-4	7	-5	-1
CC(=O)Nc1ccc(S(=O)(=O)N2CCN=C2SCc2cccnc2)cc1	-6	29*	1	-2	-4
Cc1ccc(/C=N/NC(=O)CSc2nnc(-c3ccc(Cl)cc3)n2-c2ccccc2)o1	-9	43*	8	1	-5
Cc1ccc(C(=O)CCS(=O)(=O)c2ccc(Cl)cc2)cc1	4	20*	-6	-7	2
CCn1c(COc2c(C)cccc2C)nnc1SCC(=O)N1CCN(c2ccccc2)CC1	-3	37*	-17	-3	2
CCOC(=O)[C@@H]1[C@H]2COc3ccccc3[C@@H]2N2C(=O)N(c3ccc(Cl)cc3)C(=O)[C@]12C	-1	30*	44	1	0
O=C(CN1C(=O)CSC1=O)NCc1ccccc1	-3	27*	3	2	-4
SMILES	A3G deaminase	CendR NRP1 mod	VLA-4 inh	beta cell repl	APOBEC3A inh
CCOC(=O)CN(C(=O)c1snc(C(N)=O)c1N)C(C(=O)NC1CCCCC1)c1ccc(F)cc1 (centres undefined)	8	-12	2	-2	2
CSc1ccccc1NC(=O)COC(=O)c1ccc(-n2nc(C)cc2C)cc1	-2	12	-12	0	1
CC(=O)Nc1ccc2nc(-c3cccs3)[nH]c2c1	-2	0	94*	-7	-1
O=[N+]([O-])c1c(Nc2ccccc2O)ccc2nonc12	-1	25*	-9	-2	3
CCC1(C)Cc2c(C#N)c(N)sc(=S)c2CO1 (centres undefined)	17	-21	8	2	-1
Cc1ccccc1Nc1cc(=O)oc2ccccc12	-5	22*	6	-3	-3
COc1ccc(NC(=O)Cn2nnc(C(=O)NCc3cccs3)c2N)c(OC)c1	-5	-4	8	0	-3
COC(=O)c1ccccc1S(=O)(=O)N1CCC(C(=O)OCc2ccc([N+](=O)[O-])cc2)CC1	-6	25*	-11	1	-1
CN(Cc1ccc(Cl)cc1)C(CCc1ccccc1)C(=O)NC1CCCCC1 (centres undefined)	·	20*	·	·	·
Cc1noc(C)c1S(=O)(=O)Nc1ccc(C(C)C)cc1	-8	18*	4	-1	-3
O=C(O)C1CC(c2ccccc2)=NO1 (centres undefined)	5	-2	17	-2	6
CCc1nc2c(OCc3ccc(C(=O)OC)cc3)cccn2c1N(C)C(=O)CC(C)C	·	26*	·	·	·
Clc1ccc(C(c2ccccc2)N2CCNCC2)cc1 (centres undefined)	-3	-9	2	-5	1
Cc1ccc(Nc2cc(=O)oc3ccccc23)c(C)c1	-1	9	-15	-1	-1
O=C(c1cccc(Cl)c1)N1CCCC(c2ccc(Cl)cc2)=N1	11	-6	15	-4	0
CC(C)Cn1nc(NC(=O)C2CCCO2)c2cc3ccccc3nc21 (centres undefined)	-8	22	5	6.5*	-5
O=S(=O)(NCC1(N2CCOCC2)CCCCC1)c1ccc(F)c(F)c1F	-2	-4	5	2	0
CCOc1ccc(C(C)=O)cc1N1C(=O)C2C3C=CC(O3)C2C1=O (centres undefined)	49*	7	-139	-6	-6
CCC(=O)N1CCc2cc(S(=O)(=O)CCC(=O)Nc3ccc(F)c(F)c3)ccc21	-2	9	0	-3	-1
CCN(CC(=O)NCc1ccc(Cl)cc1)C(=O)CCc1ccccc1O	2	-1	0	0	1
CCn1c(SCC(=O)OC)nc2sc3c(c2c1=O)CCC3	9	2	-12	0	24
COc1cc(OC)c(C(=O)OCC(=O)Nc2cc(C)on2)cc1OC	-10	36*	-8	0	-4
CCCCCc1cc(=O)oc2c(C(CCN3CCCCC3)c3ccc(OC)cc3)c(OC)cc(OC)c12 (centres undefined)	-8	26*	4	-9	0
COC(=O)c1cn(-c2ccccc2)c(C)c1C(=O)OC	-2	22*	2	0	0
CCCc1c(O)c2ccccc2[nH]c1=O	-5	26*	3	-3	0
C[C@@H]1COC(=O)[C@@H](CC(=O)OC(C)(C)C)C/C=C\C[C@@H](CC(=O)NCCO)C(=O)N1	-6	-5	28	-1	-2
C[n+]1cccc2cccc([O-])c21	·	28*	·	·	·
COCCNC(=O)/C(C#N)=C/c1ccc2c(c1)OCO2	-2	35*	7	-4	1
